Data reported in the supplement of paper PMC10849652.
About 8,800 targets were measured; listed, in parts, are those with a hit and a random draw of the rest. About 0.5% of all pairs of compound and target were hits.

Columns and labels:
Assay in all cases: log2 fold change, soluble protein after heating vs DMSO (PISA); higher = thermal stabilisation; K562 lysate, 10 uM; active = over 0.2 and 3.5 SD of the protein, either way, in both replicates (recomputed)
[1] = compound: C#Cc1cccc(Nc2ncnc3cc(OCCOC)c(OCCOC)cc23)c1 [erlotinib]
Outline: (§1)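 Pellets of K562 cells were dounce-homogenised in PBS pH 7.4 with 1 mM MgCl2, and the crude extract was held at 1 mg/mL protein for a 30 min treatment with 10 μM compound. Aliquots were heated for 3 min over 48°C-58°C and pooled before NP-40 was added to 0.5% at 4°C. The supernatant from 21,000xg for 90 min was quantified by TMTpro 16plex LC-MS/MS with channel sums equalised. Values are reported from duplicates as log-two fold change in thermal stability relative to solvent controls.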

[2] = compound: C/C(=N\NC(=O)C1=CC(=CC=C1)S(=O)(=O)N2CCOCC2)/C3=C(C=CC(=C3)Cl)O
Outline: as §1

[3] = compound: C1=CC(=CC=C1C2=NC3=C(N2)C=C(C=C3)C(=O)N)OC4=CC=C(C=C4)Cl
Outline: as §1

[4] = compound: C1=CC2=C(C=CC(=C2)/C=C\3/C(=O)NC(=NCC4=CC=CS4)S3)N=C1
Outline: as §1

[5] = compound: C1=CC2=NC=CN=C2C=C1/C=C/3\C(=O)NC(=O)S3
Outline: as §1

[6] = compound: C1=CC=C(C=C1)C2=NC(=C(N2)C3=CC=NC=C3)C4=CC(=C(C=C4)Cl)O
Outline: as §1

[7] = compound: C1=CC=C2C(=C1)C3=NNC4=CC=CC(=C43)C2=O
Outline: as §1

[8] = compound: C1CCN(C1)C(=O)NC2=CC=CC(=C2)NC3=NC=C(C(=N3)NCCC4=CN=CN4)Br
Outline: as §1

[9] = compound: C1CN(CCC1(CC2=CC=C(C=C2)Cl)N)C3=NC=NC4=C3C=CN4
Outline: as §1

[10] = compound: C1COCCN1CCN2C3=CC=CC=C3N=C2NC(=O)C4=CC(=CC=C4)[N+](=O)[O-] [IRAK-1-4 Inhibitor I]
Outline: as §1

[11] = compound: C=CC(=O)N1CCC[C@@H](n2nc(-c3ccc(Oc4ccccc4)cc3)c3c(N)ncnc32)C1 [ibrutinib]
Outline: as §1

[12] = compound: CC(=O)c1cnc2ccc(-c3cc(Cl)c(O)c(Cl)c3)nc2c1N[C@H]1CC[C@H](CN(C)C)CC1
Outline: as §1

[13] = compound: CC(C)(C)Cn1c(N)nc2ccc(-c3[nH]c(C(C)(C)C)nc3-c3ccc(F)cc3)nc21 [ralimetinib]
Outline: as §1

[14] = compound: CC(C)(O)CC(=O)NCCn1ccc2ncnc(Nc3ccc(Oc4cccc(C(F)(F)F)c4)c(Cl)c3)c21
Outline: as §1

[15] = compound: CC(C)C1=C2N=C(C=C(N2N=C1)NCC3=CC=CC=C3)NCCCCCCN
Outline: as §1

[16] = compound: CC1=C(C(CC(=O)N1)C2=CC=C(C=C2)C(F)(F)F)C(=O)NC3=C(C=C4C(=C3)C=NN4)F
Outline: as §1

[17] = compound: CC1=C(C2=C(C=C1)C(=O)C3=CC=CC=C3N2CCCN)C
Outline: as §1

[18] = compound: CC1=C(C=C(C=C1)NC(=O)C2=CC(=CC=C2)C(C)(C)C#N)NC3=CC4=C(C=C3)N=CN(C4=O)C
Outline: as §1

[19] = compound: CC1=C(C=C(C=C1)NC(=O)C2=CC(=CC=C2)N(C)C)NC(=O)C3=CC=C(C=C3)O
Outline: as §1

[20] = compound: CC1=CC=C(C=C1)SC2=C3C=C(SC3=CN=C2)C(=O)N
Outline: as §1

Measured: log2 fold change

GSTCD (UniProt Q8NEC7)
Sequence of UniProt Q8NEC7 (Q8NEC7 whole entry, looked up): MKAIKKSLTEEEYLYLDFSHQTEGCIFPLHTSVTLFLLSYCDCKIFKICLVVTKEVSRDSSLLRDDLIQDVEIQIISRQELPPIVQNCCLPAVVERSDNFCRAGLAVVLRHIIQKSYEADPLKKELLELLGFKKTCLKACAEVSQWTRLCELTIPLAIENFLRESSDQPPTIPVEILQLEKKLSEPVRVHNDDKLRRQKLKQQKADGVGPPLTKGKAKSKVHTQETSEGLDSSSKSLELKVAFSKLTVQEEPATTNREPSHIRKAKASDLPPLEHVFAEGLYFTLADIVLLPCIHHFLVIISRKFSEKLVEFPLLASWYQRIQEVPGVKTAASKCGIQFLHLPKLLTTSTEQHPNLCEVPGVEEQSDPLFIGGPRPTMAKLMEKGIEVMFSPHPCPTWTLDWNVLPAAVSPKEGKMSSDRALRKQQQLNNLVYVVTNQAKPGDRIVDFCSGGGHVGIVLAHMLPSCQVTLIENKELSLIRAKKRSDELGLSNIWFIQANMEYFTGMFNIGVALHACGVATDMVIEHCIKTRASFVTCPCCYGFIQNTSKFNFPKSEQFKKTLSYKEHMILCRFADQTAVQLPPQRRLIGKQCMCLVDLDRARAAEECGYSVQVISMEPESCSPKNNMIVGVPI
inactive: [1] 0.041 | [2] -0.017 | [3] -0.037 | [4] 0.033 | [5] -0.027 | [6] 0.012 | [7] -0.021 | [8] -0.028 | [9] 0.005 | [10] -0.055 | [11] 0.057 | [12] -0.01 | [13] 0.033 | [14] -0.023 | [15] -0.038 | [16] 0.044 | [17] -0.04 | [18] 0.051 | [19] -0.003 | [20] 0.011

IGF2BP2 (UniProt Q9Y6M1)
Sequence of UniProt Q9Y6M1 (Q9Y6M1 whole entry, looked up): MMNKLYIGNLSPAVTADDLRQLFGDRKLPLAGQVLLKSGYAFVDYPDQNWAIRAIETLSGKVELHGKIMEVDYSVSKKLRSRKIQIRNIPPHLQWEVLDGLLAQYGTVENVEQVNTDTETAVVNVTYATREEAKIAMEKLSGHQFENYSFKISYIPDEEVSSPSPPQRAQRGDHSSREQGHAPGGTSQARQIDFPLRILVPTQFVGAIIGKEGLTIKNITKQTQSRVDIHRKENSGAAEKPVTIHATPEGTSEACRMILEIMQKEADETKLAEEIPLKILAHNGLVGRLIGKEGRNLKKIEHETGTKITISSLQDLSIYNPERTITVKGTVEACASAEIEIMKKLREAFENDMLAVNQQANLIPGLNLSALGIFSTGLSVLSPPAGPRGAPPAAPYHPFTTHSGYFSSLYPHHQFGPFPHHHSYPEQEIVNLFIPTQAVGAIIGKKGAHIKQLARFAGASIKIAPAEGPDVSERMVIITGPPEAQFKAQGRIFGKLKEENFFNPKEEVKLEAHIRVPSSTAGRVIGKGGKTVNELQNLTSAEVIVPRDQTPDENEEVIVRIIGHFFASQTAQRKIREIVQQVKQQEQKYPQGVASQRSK
inactive: [1] 0.022 | [2] 0.049 | [3] -0.041 | [4] -0.032 | [5] 0.031 | [6] 0 | [7] -0.08 | [8] -0.023 | [9] 0.051 | [10] -0.022 | [11] 0.035 | [12] 0.007 | [13] 0.056 | [14] 0.035 | [15] 0.007 | [16] -0.008 | [17] -0.036 | [18] -0.075 | [19] 0.006 | [20] 0.056

H4C1 (UniProt P62805)
inactive: [1] 0.065 | [2] 0.499 | [3] -0.023 | [4] -0.042 | [5] -0.024 | [6] 0.252 | [7] -0.008 | [8] 0.067 | [9] -0.052 | [10] -0.067 | [11] 0.055 | [12] -0.008 | [13] -0.078 | [14] -0.037 | [15] -0.046 | [16] 0.075 | [17] -0.082 | [18] 0.011 | [19] -0.022 | [20] 0.008

HDAC6 (UniProt Q9UBN7)
Sequence of UniProt Q9UBN7 (Q9UBN7 whole entry, looked up): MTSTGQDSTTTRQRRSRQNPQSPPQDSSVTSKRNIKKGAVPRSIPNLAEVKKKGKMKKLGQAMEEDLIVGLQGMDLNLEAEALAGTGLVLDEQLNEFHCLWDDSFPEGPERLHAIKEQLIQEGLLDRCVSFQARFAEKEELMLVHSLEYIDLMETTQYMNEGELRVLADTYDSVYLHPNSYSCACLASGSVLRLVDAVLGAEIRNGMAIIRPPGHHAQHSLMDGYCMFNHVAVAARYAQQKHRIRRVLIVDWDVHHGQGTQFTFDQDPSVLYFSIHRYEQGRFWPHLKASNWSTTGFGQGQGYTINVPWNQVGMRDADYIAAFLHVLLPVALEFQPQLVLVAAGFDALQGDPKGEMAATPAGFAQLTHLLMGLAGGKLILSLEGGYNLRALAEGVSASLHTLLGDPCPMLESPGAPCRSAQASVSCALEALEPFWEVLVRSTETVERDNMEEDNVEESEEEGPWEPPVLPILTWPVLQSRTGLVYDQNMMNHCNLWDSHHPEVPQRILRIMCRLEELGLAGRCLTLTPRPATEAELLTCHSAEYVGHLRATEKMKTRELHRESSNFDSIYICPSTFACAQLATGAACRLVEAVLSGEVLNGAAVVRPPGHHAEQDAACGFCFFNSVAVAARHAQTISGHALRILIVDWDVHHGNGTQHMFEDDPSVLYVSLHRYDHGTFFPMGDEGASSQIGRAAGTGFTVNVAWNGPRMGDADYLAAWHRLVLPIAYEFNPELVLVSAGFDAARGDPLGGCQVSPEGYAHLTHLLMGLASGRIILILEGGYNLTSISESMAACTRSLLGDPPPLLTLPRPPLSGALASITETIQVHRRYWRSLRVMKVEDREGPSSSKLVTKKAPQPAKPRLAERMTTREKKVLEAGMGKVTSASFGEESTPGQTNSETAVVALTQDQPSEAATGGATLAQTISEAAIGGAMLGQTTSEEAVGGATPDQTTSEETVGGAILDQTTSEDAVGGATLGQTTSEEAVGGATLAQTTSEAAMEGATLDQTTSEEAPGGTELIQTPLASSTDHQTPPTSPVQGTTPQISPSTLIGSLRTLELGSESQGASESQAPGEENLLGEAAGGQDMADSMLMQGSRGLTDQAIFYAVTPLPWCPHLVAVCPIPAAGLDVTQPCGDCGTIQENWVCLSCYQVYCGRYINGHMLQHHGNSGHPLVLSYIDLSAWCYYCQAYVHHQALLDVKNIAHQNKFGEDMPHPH
inactive: [1] -0.025 | [2] -0.002 | [3] -0.025 | [4] -0.006 | [5] -0.014 | [6] -0.042 | [7] -0.034 | [8] -0.001 | [9] -0.023 | [10] 0.008 | [11] -0.051 | [12] 0.003 | [13] -0.024 | [14] -0.041 | [15] -0.014 | [16] -0.036 | [17] -0.002 | [18] 0.008 | [19] -0.01 | [20] 0.01

HNRNPUL2 (UniProt Q1KMD3)
inactive: [1] -0.006 | [2] -0.002 | [3] 0.02 | [4] -0.004 | [5] -0.035 | [6] -0.006 | [7] -0.014 | [8] -0.001 | [9] -0.022 | [10] -0.003 | [11] -0.019 | [13] -0.018 | [14] -0.02 | [15] 0.021 | [16] -0.022 | [17] -0.03 | [18] 0.011 | [19] 0.032 | [20] 0
active: [12] -0.674

HAUS5 (UniProt O94927)
Sequence of UniProt O94927 (O94927 whole entry, looked up): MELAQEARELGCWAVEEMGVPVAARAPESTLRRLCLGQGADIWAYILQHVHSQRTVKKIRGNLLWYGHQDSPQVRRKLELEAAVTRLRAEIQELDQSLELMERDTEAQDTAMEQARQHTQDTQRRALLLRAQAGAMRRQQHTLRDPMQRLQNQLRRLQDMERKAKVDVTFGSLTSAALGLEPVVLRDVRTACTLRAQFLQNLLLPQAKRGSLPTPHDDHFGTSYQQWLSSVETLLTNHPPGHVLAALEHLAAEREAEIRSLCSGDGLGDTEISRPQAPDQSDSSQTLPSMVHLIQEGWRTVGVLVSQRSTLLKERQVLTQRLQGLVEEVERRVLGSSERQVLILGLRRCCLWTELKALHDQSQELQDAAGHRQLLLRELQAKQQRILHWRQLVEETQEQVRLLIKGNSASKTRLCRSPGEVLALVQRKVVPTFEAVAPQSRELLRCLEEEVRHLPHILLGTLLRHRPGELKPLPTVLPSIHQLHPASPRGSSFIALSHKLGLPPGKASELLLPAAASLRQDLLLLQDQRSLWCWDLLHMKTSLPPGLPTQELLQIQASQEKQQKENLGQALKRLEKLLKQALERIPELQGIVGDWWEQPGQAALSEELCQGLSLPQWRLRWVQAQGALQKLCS
inactive: [1] 0.046 | [2] 0.021 | [3] -0.071 | [4] -0.015 | [5] -0.045 | [6] -0.009 | [7] 0.113 | [8] 0.031 | [9] -0.017 | [10] 0.033 | [11] 0 | [12] 0.002 | [13] 0.034 | [14] 0.017 | [15] 0.027 | [16] -0.027 | [17] 0 | [18] 0 | [19] 0.033 | [20] 0.021

GLB1 (UniProt P16278)
Sequence of UniProt P16278 (P16278 whole entry, looked up): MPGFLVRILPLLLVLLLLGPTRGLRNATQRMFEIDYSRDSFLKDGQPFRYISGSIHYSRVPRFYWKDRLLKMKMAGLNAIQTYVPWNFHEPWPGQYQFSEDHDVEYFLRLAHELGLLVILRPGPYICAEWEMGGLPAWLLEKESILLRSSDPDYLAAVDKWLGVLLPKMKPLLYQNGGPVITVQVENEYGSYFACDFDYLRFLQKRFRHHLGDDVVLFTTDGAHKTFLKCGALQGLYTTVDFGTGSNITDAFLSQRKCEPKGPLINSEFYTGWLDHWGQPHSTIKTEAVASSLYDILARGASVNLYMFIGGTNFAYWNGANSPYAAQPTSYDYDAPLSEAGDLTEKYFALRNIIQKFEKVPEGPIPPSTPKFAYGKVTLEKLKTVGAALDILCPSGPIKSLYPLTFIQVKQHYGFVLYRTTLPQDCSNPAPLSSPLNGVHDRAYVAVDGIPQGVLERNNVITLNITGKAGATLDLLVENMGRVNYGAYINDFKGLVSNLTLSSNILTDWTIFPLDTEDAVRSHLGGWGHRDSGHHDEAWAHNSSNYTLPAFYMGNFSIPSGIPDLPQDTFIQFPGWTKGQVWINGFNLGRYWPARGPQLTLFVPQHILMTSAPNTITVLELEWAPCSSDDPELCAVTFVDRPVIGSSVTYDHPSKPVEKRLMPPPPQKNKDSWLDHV
inactive: [1] 0.004 | [2] -0.027 | [3] 0.004 | [4] 0.039 | [5] -0.011 | [6] 0.016 | [7] -0.086 | [8] -0.003 | [9] 0.031 | [10] 0.016 | [11] 0.002 | [12] -0.008 | [13] -0.005 | [14] -0.03 | [15] 0.003 | [16] -0.009 | [17] -0.001 | [18] -0.011 | [19] 0.025 | [20] 0.015

INTS14 (UniProt Q96SY0)
Sequence of UniProt Q96SY0 (Q96SY0 whole entry, looked up): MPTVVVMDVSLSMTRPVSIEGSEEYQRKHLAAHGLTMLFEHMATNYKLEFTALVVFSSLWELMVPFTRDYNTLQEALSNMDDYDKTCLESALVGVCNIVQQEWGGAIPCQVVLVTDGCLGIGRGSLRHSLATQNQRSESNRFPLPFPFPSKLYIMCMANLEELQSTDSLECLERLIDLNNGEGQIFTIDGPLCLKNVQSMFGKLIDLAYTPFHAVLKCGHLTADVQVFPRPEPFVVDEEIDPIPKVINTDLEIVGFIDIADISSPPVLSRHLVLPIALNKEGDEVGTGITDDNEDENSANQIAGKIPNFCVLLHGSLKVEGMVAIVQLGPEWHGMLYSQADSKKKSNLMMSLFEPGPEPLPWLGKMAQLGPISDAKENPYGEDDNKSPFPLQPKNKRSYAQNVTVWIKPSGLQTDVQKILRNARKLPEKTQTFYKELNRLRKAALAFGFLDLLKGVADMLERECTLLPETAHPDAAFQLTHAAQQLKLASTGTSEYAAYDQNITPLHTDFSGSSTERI
inactive: [1] 0.007 | [2] -0.13 | [3] 0.025 | [4] 0.008 | [5] -0.012 | [6] -0.001 | [7] 0.018 | [8] -0.01 | [9] 0 | [10] 0.006 | [11] -0.006 | [12] -0.008 | [13] 0.023 | [14] -0.012 | [15] -0.048 | [16] -0.003 | [17] -0.029 | [18] -0.004 | [19] 0.006 | [20] -0.01

GMDS (UniProt O60547)
Sequence of UniProt O60547 (O60547 whole entry, looked up): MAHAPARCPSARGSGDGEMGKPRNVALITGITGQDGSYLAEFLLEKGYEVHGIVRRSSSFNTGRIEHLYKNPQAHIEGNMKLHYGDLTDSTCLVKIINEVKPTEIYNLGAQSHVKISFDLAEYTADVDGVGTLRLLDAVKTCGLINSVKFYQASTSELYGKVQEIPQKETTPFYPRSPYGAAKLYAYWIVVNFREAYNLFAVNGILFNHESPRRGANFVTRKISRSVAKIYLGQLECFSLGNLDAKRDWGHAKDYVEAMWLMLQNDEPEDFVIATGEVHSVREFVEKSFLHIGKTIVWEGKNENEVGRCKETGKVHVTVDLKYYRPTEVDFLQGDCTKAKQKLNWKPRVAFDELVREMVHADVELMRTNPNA
inactive: [1] 0.017 | [2] 0.005 | [3] 0.029 | [4] -0.054 | [5] -0.012 | [6] -0.023 | [7] -0.043 | [8] 0.019 | [9] 0.036 | [10] 0.01 | [11] 0.042 | [12] -0.018 | [13] 0.025 | [14] 0.01 | [15] -0.023 | [16] 0.031 | [17] 0.022 | [18] 0.027 | [19] 0.008 | [20] 0.015
